PubChem BioAssay (NCI)
About 83,000 compounds went through this panel and 20% of them were active in at least one assay; those are over-represented in the sample as a whole.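 Percent growth is the endpoint: 0 to 100 indicates growth inhibition (40 means 60% inhibition), 0 means no net growth, and negative values indicate cell death.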 Unmarked numbers belong to inactive results. Calls of active or inactive are those of the source. Rule for the calls: active = growth percent below 10; inactive = the rest.

How the values were obtained:
Experiment in all cases: NCI-60 one-dose screen, 48 h (100 = growth as untreated, 0 = no growth, -100 = all killed)
Conditions in all cases: 10 µM unless noted
HCT-15 colon = system: HCT-15 colon
HT29 colon = system: HT29 colon
SNB-75 CNS = system: SNB-75 CNS
SNB-19 CNS = system: SNB-19 CNS
U251 CNS = system: U251 CNS
PC-3 prostate = system: PC-3 prostate
SK-MEL-5 melanoma = system: SK-MEL-5 melanoma
UACC-62 melanoma = system: UACC-62 melanoma
LOX IMVI melanoma = system: LOX IMVI melanoma
SK-MEL-28 melanoma = system: SK-MEL-28 melanoma
SK-MEL-2 melanoma = system: SK-MEL-2 melanoma
EKVX NSCLC = system: EKVX NSCLC
SN12C renal = system: SN12C renal
UO-31 renal = system: UO-31 renal
TK-10 renal = system: TK-10 renal
ACHN renal = system: ACHN renal
CAKI-1 renal = system: CAKI-1 renal
A498 renal = system: A498 renal
CCRF-CEM leukemia = system: CCRF-CEM leukemia
MOLT-4 leukemia = system: MOLT-4 leukemia

Structure (SMILES)	growth (HCT-15 colon)	growth (HT29 colon)	growth (SNB-75 CNS)	growth (SNB-19 CNS)	growth (U251 CNS)	growth (PC-3 prostate)	growth (SK-MEL-5 melanoma)	growth (UACC-62 melanoma)	growth (LOX IMVI melanoma)	growth (SK-MEL-28 melanoma)	growth (SK-MEL-2 melanoma)	growth (EKVX NSCLC)	growth (SN12C renal)	growth (UO-31 renal)	growth (TK-10 renal)	growth (ACHN renal)	growth (CAKI-1 renal)	growth (A498 renal)	growth (CCRF-CEM leukemia)	growth (MOLT-4 leukemia)
C=C(C)[C@@H]1CC[C@]2(C(=O)N3CCN(C)CC3)CC[C@]3(C)[C@H](CC[C@@H]4[C@@](C)(CCC(=O)O)[C@H](C(=C)C)CC[C@]43C)[C@@H]12	82.5%	78%	76%	93.6%	79.7%	55.4%	82.7%	71.3%	92.5%	99%	92.2%	86%	85.9%	50.5%	94.3%	82.8%	63.1%	53%	70.7%	61.2%
C=C1C(=O)O[C@H]2[C@H]1CC/C(COC(=O)/C=C\C(=O)NCc1ccc(Cn3c(=O)sn(CCCCl)c3=O)cc1)=C\CC[C@@]1(C)O[C@@H]21	30.8%	46.9%	88.5%	94.8%	79.6%	76.9%	102%	65.1%	64.2%	100%	83.4%	94.1%	64.9%	53.1%	57.7%	40.2%	51.6%	103%	1.6% (active)	60.7%
COc1ccc(-c2cc(-c3cccnc3)nc3sc4c(N)c(C(C)=O)c(-c5ccccc5)nc4c23)cc1OC	73.6%	52.5%	63.5%	86%	55.6%	54.9%	39.4%	75.5%	75.5%	70%	89.1%	87.4%	80.3%	51.8%	77.6%	81.1%	61.8%	71.7%	70.5%	72.5%
NCCCNc1nc2ccccc2c2c(=O)c3cc(Cl)ccc3sc12	-76.9% (active)	-45.4% (active)	47.9%	22.8%	-95.1% (active)	-18.9% (active)	46.9%	-6.22% (active)	-90.5% (active)	-30% (active)	41%	57.4%	-66.5% (active)	-71.7% (active)	24.3%	-37.2% (active)	22.1%	70.2%	-28.5% (active)	-61.8% (active)
COc1ccc(/C=N/Nc2c3ccccc3nc3ccccc23)cc1	92.6%	93.9%	93.4%	92.4%	93.4%	83.1%	90.4%	91.1%	92.9%	108%	82.2%	86.9%	91%	76.1%	107%	98.9%	88.2%	69.6%	90.8%	90.3%
COCCn1cc(-c2nc(-c3cc4cccnc4n3C)cs2)c2ccccc21	21.5%	12.9%	61.3%	63.5%	33.3%	27.5%	2.5% (active)	46.2%	38.7%	73.1%	18.7%	19.8%	59.1%	52.1%	44.2%	54.9%	60.7%	33.2%	46.2%	26.6%
O=c1oc2c(cnc3ccccc32)cc1-c1cccc(Cl)c1	101%	108%	95.6%	98.5%	98.2%	97.7%	107%	96.1%	102%	105%	118%	99.1%	98.3%	90.4%	118%	104%	92%	83.1%	76.5%	96.3%
C#CCOc1cccc(Nc2ncnc3cc(NC(=O)CCl)ccc23)c1	-53.5% (active)	-78.9% (active)	-49.9% (active)	-88% (active)	-78.9% (active)	-83.8% (active)	-93.8% (active)	-73.9% (active)	-67.3% (active)	-30.6% (active)	-55.3% (active)	-49.1% (active)	-83.5% (active)	-88.7% (active)	-85% (active)	-84.1% (active)	-57.7% (active)	-25.6% (active)	-46.9% (active)	-35.4% (active)
CC(=O)c1ccc(-n2cc(CN3CCN(c4cc5c(cc4F)c(=O)c(C(=O)O)cn5C4CC4)CC3)nn2)cc1	93.8%	90.8%	92.7%	98.2%	98.4%	83.9%	84.3%	90.5%	55.4%	99.3%	96.4%	88.5%	103%	63.1%	103%	96.7%	87.8%	76.7%	111%	102%
CCCOC(=O)Nc1nc2ccc(SCC)cc2s1	54.3%	31.3%	90.5%	84.5%	85%	80.8%	83.6%	61.2%	71.1%	85.9%	76.2%	94.3%	89.6%	90.7%	84.9%	107%	79.8%	70.7%	72.1%	72.9%
Oc1c(CN2CCC(N3CCOCC3)CC2)cc(Cc2cc(CN3CCC(N4CCOCC4)CC3)c(O)c3ncccc23)c2cccnc12	24%	30.2%	56.9%	29.3%	27.5%	13.1%	8.31% (active)	-6.33% (active)	1.05% (active)	45%	53.7%	24.9%	29.1%	17.9%	42.3%	23.5%	13.2%	69.1%	12.6%	6.57% (active)
COC1C(O)CC(OC2CC(OC3CC(O[C@@H]4C(=O)c5c(cc6cc(OC7CC(OC8CC(O)C(O)C(C)O8)C(O)C(C)O7)c(C)c(O)c6c5O)CC4[C@H](OC)[C@@H](O)C(C)=O)OC(C)C3O)OC(C)C2O)OC1C (stereo not given in full)	28%	-16.9% (active)	-17.6% (active)	16.4%	7.11% (active)	16.9%	-65.2% (active)	-20.9% (active)	-25.2% (active)	-13.9% (active)	-37.7% (active)	19.8%	17%	0.176% (active)	-1.06% (active)	0.949% (active)	29.3%	-78.8% (active)	16.6%	-2.23% (active)
Clc1ccc(Nc2ncc(Cc3cccc(Cl)c3Cl)s2)cc1	92.3%	95.7%	116%	98%	85.7%	88%	97.1%	81.6%	97.7%	95.6%	101%	97.9%	90.8%	72.5%	98.3%	97.5%	87.7%	93.7%	94%	86.7%
CN(C)CCCn1c2c(c3ccncc3c1=O)C(=O)c1ccccc1-2	2.9% (active)	2.14% (active)	21%	1.91% (active)	0.267% (active)	-18.5% (active)	-94.3% (active)	-56.7% (active)	-42.3% (active)	-43.1% (active)	-4.66% (active)	82.7%	6.53% (active)	-37.4% (active)	12.8%	-38.4% (active)	10.8%	58%	1.34% (active)	-15% (active)
COc1ccccc1/C=C/C(=O)Nc1ccc(F)cc1	98.4%	89.1%	77.9%	99.8%	108%	95.7%	95.1%	89.8%	100%	108%	99.1%	73.2%	111%	87.6%	128%	101%	90.7%	102%	97.6%	88.1%
